# Measurements as given in ChEMBL document CHEMBL3988442, “University of Dundee, Small-Polar-MMV Screening Library” (2021).
# In all, about 48,000 compounds went through this assay and about 13,000 (27%) showed an effect of 50% or more. Some of the results follow.
# Test system: Wolbachia pipientis
# Experiment: Anti-Wolbachia Cell-Based Screen
# Assay type: functional
# Set-up: scale not given: in the data most compounds retested in dose-response had high values
# Details: 5 µM
row,Structure (SMILES),Percent Effect
1,CCc1c(C)nc2ccccc2c1N1CCC(C(=O)NC)CC1,-7.875%
2,CNC(=O)[C@@H]1CN(C(=O)COC)C[C@H]1c1ccnc(N2CCCC2)n1,103.6%
3,COc1ccc(CNC(=O)N2CCN(C)[C@@H]3CS(=O)(=O)C[C@@H]32)cc1,5.272%
4,Cc1ccnc(OCC(=O)N2CCCC2)n1,98.39%
5,CCOCCCNC(=O)CN(c1ccc(F)c(F)c1)S(C)(=O)=O,103.3%
6,COc1ccc(C(=O)NCCN2CCC(c3cccs3)CC2)cc1OC,108.4%
7,O=S1(=O)CCC(N(CCc2ccc3c(c2)CCO3)C2CC2)C1 (stereo not given),-1.378%
8,O=C(Nc1ccc(F)cc1)C1CNCCN1C(=O)CCc1cccnc1 (stereo not given),-3.468%
9,c1ccc(C2CCCN2Cc2nc(-c3cnccn3)no2)nc1 (stereo not given),-14.84%
10,FC(F)(F)C1CN(Cc2cccc(-c3ccccn3)c2)CCO1 (stereo not given),75.31%
11,Cc1cccc(CN2CCc3ncnc(C)c3CC2)n1.O=C(O)C(F)(F)F,-2.689%
12,COc1cc(C)cc(C(C(=O)O)N2CCN(C3CCCC3)CC2)c1OC (stereo not given),-14.27%
13,CCCc1nc(C(=O)N(C)Cc2cnn(-c3cccc(OC)c3)c2)cs1,-14.16%
14,CCSc1ncc(CN2CCN(c3nc(C)ncc3C)CC2)cn1,0.05242%
15,CCCc1cc(N2CCC(NCC3(O)CCN(C)CC3)CC2)nc(C)n1,-6.496%
16,CCOC(=O)NC(=O)CSC(C)c1ccccc1F (stereo not given),4.048%
17,COc1ccccc1C(O)CNC(=O)NCc1cccnc1OC (stereo not given),-5.086%
18,Cc1nc(C2CCCN2Cc2ncc(C(C)C)o2)no1 (stereo not given),8.273%
19,CN1CCC(NC(=O)Nc2ccc(Cl)c(F)c2)C1=O (stereo not given),7.915%
20,CCN(CC)C(=O)CCNc1cncc(-n2nc(C)cc2C)n1,-4.875%
21,c1cncc(COCC2CN(Cc3ccncc3)Cc3ccnn3C2)c1 (stereo not given),-8.453%
22,Cc1ccc(F)cc1NC(=O)CCn1cncn1,-7.237%
23,CNC(=O)[C@@]12CCC3(CCNCC3)[C@@H]1CN(S(C)(=O)=O)C2,151.6%

row,Structure (SMILES),Percent Effect
1,O=C1CSCN1Cc1nc(-c2ccc(N3CCCCC3)cc2)no1,-5.803%
2,CC(C)Oc1ccccc1-c1cc(CN)ccc1F,10.62%
3,Cn1cnc(S(=O)(=O)NCCN2CCCCCC2=O)c1Cl,-2.808%
4,COc1cc(N2CCC3(CC2)CN(C)C(=O)CO3)ncn1,113.9%
5,CCCN1CCC(NN2CCN(C)CC2)CC1,6.891%
6,O=C(NC[C@H]1Cn2c(-c3ccccc3)cnc2CO1)C1CCOCC1,-9.795%
7,COc1ccc(C)cc1-n1c(COC(C)C)n[nH]c1=O,0.04984%
8,Cc1ccccc1C(CC(=O)NCc1nnc(N)s1)c1ccccc1 (stereo not given),1.078%
9,O=C(NCc1ccc(Cl)cc1)[C@@H]1Cc2[nH]cnc2CN1CC1CC1,10.78%
10,C[S+]([O-])CCCNCc1cc(F)ccc1Br (stereo not given),11.95%
11,O=C(NCCc1nc(-c2cccnc2)no1)c1ccc(C2CCCO2)s1 (stereo not given),9.289%
12,CCOc1ccc(CCCC(=O)N2CC[C@H](NC(C)=O)C2)cc1C,116.5%
13,CCC(CNC(=O)c1cc(OC)ccc1Br)N1CCc2ccccc2C1 (stereo not given),-23.56%
14,COc1ccc(-c2nccc(C3CCCN3C)n2)cc1 (stereo not given),122.9%
15,CCCc1nc(C(=O)N2CCn3nc(C(=O)OC)cc3C2)cs1,111.4%
16,COCC(=O)NCCC(=O)N1CCN(S(=O)(=O)c2cccc(Br)c2)CC1,2.832%
17,CC1CCc2n[nH]c(C(=O)NCCc3ccco3)c2C1 (stereo not given),14.64%
18,N#Cc1ccc(N2CC3(CCN(c4nccs4)C3)C2)nc1.O=CO.O=CO,-6.647%
19,Cc1cc(C)n(C2CN(CC(=O)NC3CCOCC3)C2)n1,-6.139%
20,Cc1cnn(CC2CCCN2C(=O)Cc2c(C)noc2C)c1 (stereo not given),123.7%
21,COc1ccccc1N1CCC(CNC(=O)CN2CSCC2=O)C1 (stereo not given),-5.034%
22,CS(=O)(=O)N1C[C@@H]2CC[C@H](C1)N(Cc1ccsc1)C2,-3.691%
23,CC1CCN(C(=O)c2cn(-c3ccc(C(F)(F)F)cn3)nn2)CC1,-7.014%

row,Structure (SMILES),Percent Effect
1,Cn1c(CN2CCOCC2)nnc1C1CCCN(C(=O)CCC2CC2)C1 (stereo not given),24.17%
2,Cc1cc(NCCCNc2cccnc2)n2nc(C)c(C)c2n1,88.33%
3,CC(=O)N1C[C@H](NC(=O)c2ccnc(N)c2)[C@@H](C(C)C)C1,-4.113%
4,Cl.c1ncc(-c2ccc(C3CNCCO3)nc2)cn1 (stereo not given),106.1%
5,Cc1nc2ccccc2c(=O)n1CCC(=O)N1CCSCC1,-8.454%
6,COCCCNS(=O)(=O)c1ccc(N2CCCCS2(=O)=O)cc1,124.1%
7,CCn1ncnc1C1CC(=O)NCc2nc3ccccn3c21 (stereo not given),-4.231%
8,CC(C)N(C)S(=O)(=O)N(C)Cc1ccc2c(c1)OCO2,-1.448%
9,Cc1ncc(CNCC(=O)NC2CCCCC2)n1-c1ccccc1,-6.194%
10,CCS(=O)(=O)c1ccc(N2CCC(NC(=O)CC3CCCC3)CC2)cc1,-9.103%
11,Cc1cc(C(F)(F)F)nc(C2CCN(C(=O)CO)CC2)n1,124.3%
12,COc1cccc(CN2CCN(C(=O)Nc3nc(C)ns3)CC2=O)c1,-7.215%
13,Cn1c(=O)n(C)c2cc(NS(=O)(=O)Cc3ccccc3)ccc21,78.16%
14,N[C@H]1CN(C(=O)c2ccccc2OCc2ccccc2)C[C@@H]1C1CC1,10.21%
15,CN(C)C(C(=O)N1CCN(C(=O)c2ccc[nH]2)CC1)c1ccc(F)cc1 (stereo not given),1.074%
16,COc1cccc(Cn2c(=O)n(C)c(=O)c3sccc32)c1,-18.58%
17,Cc1c(C(=O)NC2CCCOC2)nnn1-c1ccc(Cl)cc1F (stereo not given),-27.09%
18,Cc1ncccc1CNCC1COC2(CCCCC2)O1 (stereo not given),-0.2961%
19,O=C(NCCOCC(F)(F)F)c1ccc(-c2ccco2)[nH]c1=O,3.056%
20,O=C(Cc1ccc(F)cc1)NCCNCc1cccc(O)c1,75.28%
21,CC1CCCCN1S(=O)(=O)NCCN/C(O)=C1/N=CC=CC1=O (stereo not given),-4.587%
22,COC(=O)CNC(=O)CSCc1nc(O)c2cc(C)sc2n1,28.1%
23,CC(NC1CCN(C(=O)C2CCCCC2)CC1)c1nccs1 (stereo not given),-8.519%

row,Structure (SMILES),Percent Effect
1,Cc1nc2[nH]cc(C(=O)N3CCCCC3c3ccc(F)cc3)c(=O)n2n1 (stereo not given),-1.637%
2,CC(C)=Cc1c(-c2ccccc2)ncn1CCS(C)(=O)=O,-13.72%
3,CNC(=O)C1CCCN(c2nc3c(-c4ccccc4)csc3c(=O)[nH]2)C1 (stereo not given),3.58%
4,Cc1c(Cl)c(CN2CCCC2Cn2cncn2)nc2ccccc12 (stereo not given),0.2475%
5,Cc1cc(C)nc(N2CCC(c3cccc(CCC(=O)O)n3)CC2)n1,80.96%
6,O=c1ccc2c([nH]1)CCN(S(=O)(=O)c1ccc3c(c1)OCCO3)C2,2.836%
7,CCOCCCC(=O)NS(=O)(=O)c1ccc(C)s1,-11.1%
8,O=C(NCc1ccc(Cl)s1)c1ccc(N2CCOC2=O)cc1,-4.831%
9,N#Cc1cccc(C(=O)N2CCc3c(COCC4CC4)cncc3C2)c1.O=C(O)C(F)(F)F,-0.2698%
10,CN(Cc1nc(-c2ccccc2)c[nH]1)C(=O)NCC(=O)NC(C)(C)C,-12.98%
11,O=C(C1CN(CC2CC2)CC12CCOCC2)N1CCOCC1.O=C(O)C(F)(F)F (stereo not given),0.7969%
12,Cc1nccn1CC1CCCN(C(=O)Cc2ccsc2)C1 (stereo not given),91.27%
13,O=C(Nc1cnccn1)[C@@H]1C[C@H]2OCC[C@H]2N(c2ncc(F)cn2)C1,-10.05%
14,O=C(O)C(F)(F)F.O=C(c1ccco1)N1C[C@@H]2[C@@H](C1)OCC(=O)N2Cc1cccnc1,-32.49%
15,COc1ccccc1-c1nnc([C@H]2CCN(C(=O)C3CC3)C2)o1,-2.817%
16,NC(=O)c1ccc(OCCCN2C[C@H](C3CC3)[C@@H](N)C2)cc1,-11.21%
17,COc1ccc2c3c1CN(C(C)=O)CC3=CC(C)(C)CO2,80.53%
18,COc1ccc(C2=CCN(C(=O)C3CCCN(C(N)=O)C3)CC2)cc1 (stereo not given),7.391%
19,CN(C)CCOCC1CN(C(=O)N2CCCC2)Cc2ccnn2C1.O=C(O)C(F)(F)F.O=C(O)C(F)(F)F (stereo not given),-8.834%
20,COCc1ncn2c1CN(C(=O)Nc1ccccc1)CC2,105.1%
21,O=C(O)C(F)(F)F.c1cnc(N2CCCn3nnc(COCC4CC4)c3C2)nc1,-15.27%
22,CCN(CC)C(=O)Cn1c(=O)n(Cc2ccco2)c2ncccc21,92.26%
23,CC(=O)NCC1CCN(c2ccnc3ccc(Br)cc23)CC1,3.515%

row,Structure (SMILES),Percent Effect
1,CCC(C(=O)NC)N(c1cccc(C)c1)S(C)(=O)=O (stereo not given),11.36%
2,CN1CC2(CCN(C(=O)c3ccc4nonc4c3)CC2)CC1=O,-11.27%
3,O=C(c1cccc2c1OCO2)N1CCCC(n2ccnc2)C1 (stereo not given),115.9%
4,COCCN1CC(=O)c2sc(NC(C)C)nc2C1,130.5%
5,CSCCC(NC(=O)c1ccc2ccccc2n1)C(=O)NC1CC1 (stereo not given),3.734%
6,CC(C)(C)n1ncc(C(=O)NCCCC(N)=O)c1C(F)(F)F,6.459%
7,O=S1(=O)C[C@@H]2[C@H](C1)N(Cc1ccc3ccccc3c1)CCN2CC1CC1,-3.143%
8,CC(C)N1CCC(c2cnc(-c3cn[nH]c3)cn2)CC1,107.4%
9,Cc1ccc(C(=O)N(Cc2ccc(F)cc2)C2CC2)c(=O)[nH]1,-2.478%
10,CCc1noc(C(C)N2CCC(NS(=O)(=O)c3ccccc3)CC2)n1 (stereo not given),-5.336%
11,CC(C)NC(=O)N1CCC2(CCCO2)C1 (stereo not given),5.792%
12,Cc1cc(C)n(C2CCCN(C(=O)CN(C)C3CC3)C2)n1 (stereo not given),-13.37%
13,COc1c(CNCc2ccc(N3CCOCC3)cc2)c(C)nn1C,-35.64%
14,Cc1cc(C)n(CC2CCCN2C(=O)c2cccc3[nH]ncc23)n1 (stereo not given),-3.123%
15,COc1ccc(CN2CCN(C(C)c3nc(C4CC4)no3)CC2)cc1 (stereo not given),8.61%
16,COCCC(=O)N1CCCC1c1nc(O)cc(-c2ccccn2)n1 (stereo not given),100.3%
17,Cc1cnc(-c2nc(O)c3c(n2)CN(C(=O)CC2CCCC2)CC3)cn1,148.5%
18,CN(C(=O)C1CCOCC1)[C@@H]1CCC[C@@H](N2CCOCC2)[C@@H]1O,124.2%
19,Cl.Cl.O=C(NCc1cncc2c1CCN(C1CCOCC1)C2)c1ccno1,114.6%
20,O=C([C@H]1CC[C@@H]2[C@@H](CCN2c2ncccn2)O1)N1CCCCO1,84.25%
21,CC(C)c1nc(C2CCCN(C(=O)CCCn3ccnc3)C2)no1 (stereo not given),94.72%
22,CC(C)C1SCC(=O)Nc2c1cnn2-c1ccc(F)cc1 (stereo not given),81.09%
23,CCN(Cc1cc(=O)n2cc(Br)ccc2n1)C1CC1,1.133%
